Screening data from PubChem BioAssay.
Rows were chosen to be rich in hits. Some 17% of all compounds tested hit in one or more screens of this group.
S2 tox = cell viability loss in ATXN counter-screen; S2 cells (HEK-293 line with an ATXN2-luciferase reporter) viability, CellTiter-Fluor protease fluorescence, 24 h; Potency, µM (series often up to 56.7 µM), hits mostly cytotoxic; 0.49% of 400,000 active; AID 651635; further: nearly all actives have a fitted effect of over 40% in size
TGFb SMAD3 inh = inhibitors of TGF-b signaling; 1.2% of 410,000 active; HepG2 CAGA-GFP TGF-b/SMAD3 reporter, GFP fluorescence, 18 h; TGF-beta stimulated, 500 pg/mL final; Potency, µM (highest dose often 46.1 µM), without a hit: at the top dose activity, negative = inhibition, usual class: inhibitors; further: on the % scale 0 is the no-effect control and ±100 the full control effect; nearly all actives have a fitted effect of over 65% in size
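GFP signal (ex488/em500-530) from TGF-beta-stimulated HEPG2 CAGA-GFP cells, 500 pg/mL final, 18 h at 37 degrees C in DMEM plus 1% FBS, normalized to unstimulated and DMSO-stimulated controls.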
ATXN2 expr inh = reduces ATXN2 reporter expression in HEK-293 cells; HEK-293 ATXN2-luciferase reporter, luminescence, 24 h; Potency, µM (doses to about 57 µM), for inactives: at the highest dose activity change, negative = inhibition, actives largely listed as inhibitors; 0.72% of 360,000 active; further: on the % scale 0 is the no-effect control and ±100 the full control effect; nearly all actives have a fitted effect of over 55% in size
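qHTS (up to 57 uM final) was run with 24 h compound exposure of reporter cells at 37 °C. Each well was multiplexed: SteadyGlo luminescence measured ATXN2-luciferase expression after a fluorogenic Gly-Phe-AFC viability readout (25 uM final).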
TDP1 cell noCPT = qHTS for Inhibitors of human tyrosyl-DNA phosphodiesterase 1 (TDP1): qHTS in cells in absence of CPT. DT40 Tdp1-/- hTDP1 cells, no CPT, ATP luminescence, 48 h. Potency, µM (highest dose often 46.2 µM), inactives show top-dose activity change, negative = growth inhibition, hits mostly inhibitors. 15% of 420,000 active; further: on the % scale 0 is the no-effect control and ±100 the full control effect; nearly all actives have a fitted effect of over 55% in size
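Cells were dispensed at 400 per well, compounds added by pin tool, plates incubated ≥48 hr at 37 °C, then CellTiter-Glo added for 30 min at room temperature before luminescence reading. Line: DT40 Tdp1-/- complemented with hTDP1; camptothecin omitted.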
HepG2 tox = HepG2 cytotoxicity, counter-screen for TGF-b inhibitors; HepG2 CAGA-GFP viability, ATP luminescence, 18 h; Potency, µM (series often up to 46.1 µM), for inactives: top-dose activity change, negative = cytotoxicity, usual class: cytotoxic; 0.76% of 410,000 active; AID 588856
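CellTiter-Glo luminescence gave cytotoxicity after 18 hours at 37 degrees C. The cells were HepG2 CAGA-GFP in 1% FBS DMEM, stimulated with 500 pg/mL TGF-beta after compound addition. %Activity was normalised to no-cell wells (complete cell-killing) and DMSO (no toxicity), and curves were fitted and classified.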
TDP1 cell CPT = growth inhibition of DT40 Tdp1-/-;hTDP1 cells with camptothecin (screen for TDP1 inhibitors). chicken DT40 Tdp1-/-;hTDP1 cells + 20 nM CPT, ATP luminescence, 48 h. Potency, µM (highest dose often 46.2 µM), for inactives: at the top dose activity change, negative = growth inhibition, actives largely listed as inhibitors. 12% of 420,000 active; further: on the % scale 0 is the no-effect control and ±100 the full control effect; nearly all actives have a fitted effect of over 55% in size
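Chicken DT40 Tdp1-/- cells complemented with human TDP1, 400 cells/well, exposed to compounds plus 20 nM camptothecin for at least 48 h at 37 C; viability read as ATP content by CellTiter-Glo luminescence.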
The depositor's hits bear a star; i = inactive; ? = inconclusive; / = no result shown; [ ] = remark or other dose. The call rests on the fitted dose curve; in most records, active means well fitted curve in the direction sought with a large enough effect; inconclusive means small, poorly fitted or top-dose-only effect, or another doubt; inactive means no such curve, though single readings can be large; an effect the other way counts as inactive or inconclusive. Potency means the concentration at half of the fitted maximal effect.

SMILES	S2 tox	TGFb SMAD3 inh	ATXN2 expr inh	TDP1 cell noCPT	HepG2 tox	TDP1 cell CPT
COc1cc(OC)c(NC(=O)C2CCN(S(=O)(=O)c3ccc4c(c3)CC(C)N4C(C)=O)CC2)cc1Cl (centres undefined)	i	-3%	/	?	-54%	21µM*
CCOC(=O)c1coc(C(=O)OCC)c1C(=O)OCC	i	23%	4%	2%	8%	-5%
CCn1c(SCC(=O)Nc2ccc(C)cc2)nc2sc3c(c2c1=O)CCN(C)C3	i	-7%	-12%	?	-10%	?
CCOc1ccc2nc(Cl)c(/C=C/C(=O)c3ccco3)cc2c1	i	?	5%	15µM*	-46%	10µM*
COc1ccc(Oc2ncc3nc(CCc4ccccc4)c(=O)n(C[C@H]4CCCO4)c3n2)cc1	/	/	/	-12%	/	?
CCn1c(CNC(=O)Cc2ccc(OC)cc2)nnc1SCC(=O)c1ccc(Br)cc1	i	4%	0%	?	-10%	-18%
CN(C)c1ccc(/C=C/c2ccnc3c(N)cccc23)cc1	/	1%	/	1.4µM*	-54%	2µM*
COc1ccc(C(=O)Cc2ccc(OC)c(OC)c2)cc1	i	-10%	38%	-21%	3%	-28%
Cc1ccc2nc(CSc3nnc(NC(=O)c4ccc(C(C)(C)C)cc4)s3)cc(=O)n2c1	/	1%	/	0%	-19%	-14%
CC(C)(C)c1ccc(-n2nc(C(N)=O)c(O)cc2=O)cc1	?	8%	19%	?	-21%	?
CCOC(=O)c1c(-c2ccc(OC)cc2)csc1NC(=O)COc1ccc2c(C)cc(=O)oc2c1	i	0%	0%	16µM*	0%	23µM*
O=c1cc(C(F)(F)F)nc(-c2ccccc2)[nH]1	i	1%	-5%	-15%	-4%	-18%
CCc1ccc(NC(=O)C2CCN(S(=O)(=O)c3ccc4c(c3)N(C(C)=O)CCO4)CC2)cc1	i	-5%	/	18µM*	-34%	-28%
CCOCCn1c(CN2CCN(c3cccc(Cl)c3)CC2)nc2c1c(=O)n(C)c(=O)n2C	?	-15%	?	5.2µM*	-23%	7.3µM*
C[C@@H]1CN([C@@H](C)CO)S(=O)(=O)c2ccc(C#CC3CCCCC3)cc2O[C@@H]1CN(C)Cc1cccnc1	?	?	28µM*	5.2µM*	-104%	15µM*
COC(=O)[C@@]12C[C@@H](CC(=O)NCc3cccc4ccccc34)C(=O)N(Cc3cccc4ccccc34)C1=CCC(C)(C)C2	/	/	/	?	/	18µM*
Cc1oc(-c2cccc(NC(=O)c3ccccn3)c2)nc1CNC(=O)c1ccc(C(F)(F)F)cc1	i	/	/	-24%	/	0%[9.04 µM]
Cc1nn(-c2ccccc2)c(NC(=O)c2ccccc2)c1Br	i	3%	-20%	?	-10%	?
Cc1ccc(Nc2c(-c3ccc(N4CCOCC4)cc3)nc3ccc(Cl)cn23)cc1	i	5%	0%	-21%	-17%	-20%
COc1ccccc1-c1noc(CCCC(=O)Nc2cc(C)ccc2C)n1	/	-15%	/	?	-32%	?
CC(=O)OC(COc1cccc(C)c1)Cn1cnc2ccccc21 (centres undefined)	i	5%	/	16µM*	-1%	?
Cc1ccc2c(=O)cc(C(=O)Nc3ccc(S(=O)(=O)N4CCCCCC4)cc3)oc2c1C	i	?	14%	15µM*	-7%	?
Cc1ccc2nc(/C(C#N)=C/c3ccc(O)c(O)c3)[nH]c2c1	i	47%	33%	18µM*	-14%	18µM*
CCC(N)(C(=O)O)c1ccc(C(=O)O)cc1 (centres undefined)	/	/	/	-20%	/	?
COc1ccc(NC(=O)C2(C)CCCN(C(C)C)C2)cc1F (centres undefined)	i	0%	12%	-6%	5%	-12%
SMILES	S2 tox	TGFb SMAD3 inh	ATXN2 expr inh	TDP1 cell noCPT	HepG2 tox	TDP1 cell CPT
CCS(=O)(=O)N1Cc2cc(C(=O)NCCOC)nc(-c3cccc(-c4ccncc4)c3)c2[C@@H]1CCO	i	/	-4%	-13%	/	-14%
Cc1ccc(NC(=O)C2CCCC2)cc1Cl	i	-5%	9%	-10%	1%	15%
CCOc1ncccc1C(=O)NCc1ccc(OC)cc1	i	12%	-17%	15µM*	-8%	16µM*
CC[C@H](C)[C@H]1CNC(=S)N1CC1CCN(CC)CC1	i	4%	1%	1%	6%	-5%
O=C(Cc1ccc(Br)cc1)NCCc1ccc(F)cc1	i	-14%	-5%	-3%	1%	1%
Cc1nn(-c2cccc(Cl)c2)c2nc(-c3cccnc3)cc(C(F)(F)F)c12	/	-17%	/	-14%	-15%	2%
CC(c1ccccc1)C1CC(=O)N(Cc2ccco2)C1=O (centres undefined)	i	-4%	1%	21µM*	-17%	?
Cc1ccc(NS(=O)(=O)c2ccc(C(=O)NCc3ccncc3)cc2)cc1	i	-5%	-9%	?	-10%	?
Cc1ccc2cc3cc(C(=O)N(CC(=O)NC4CCCC4)c4cccc(C)c4C)sc3nc2c1	i	-10%	1%	18µM*	-1%	23µM*
Cc1[nH]n(-c2ccccc2)c(=O)c1Sc1ccc(Cl)cc1	i	0%	-7%	?	-26%	?
Cc1ccc2c(C)nc(Nc3nc(CSc4nnnn4-c4ccccc4)cc(=O)[nH]3)nc2c1	?	?	-26%	6.5µM*	-2%	5.8µM*
COc1cc(/C=N/Nc2nc3ccccc3[nH]2)cc(Br)c1OCC(=O)N(C)C	i	-11%	-6%	18µM*	8%	?
COc1ccc(C(C)(C)C)cc1NS(=O)(=O)c1cccc2cccnc12	i	?	-3%	18µM*	-20%	26µM*
Cc1nn(S(=O)(=O)c2ccc(C(C)(C)C)cc2)c(C)c1S(=O)(=O)N1CCC(C)CC1	i	-2%	-1%	-2%	-4%	-10%
COC(=O)[C@@]1(Cc2ccc(OC)cc2)[C@H]2c3cc(C(=O)N4CCCC4)n(Cc4ccccc4)c3C[C@H]2CN1C(=O)c1ccccc1	?	/	0%	16µM*	/	?
c1ccc(Cn2nnc3c(N4CCc5ccccc5C4)ncnc32)cc1	i	-17%	-7%	?	-26%	-12%
